Test results as given in PubChem BioAssay (NCATS).
Records with an inconclusive call do not appear. A number with no mark means an inactive call. Active and inactive are the calls of the source. The call rests on the fitted dose curve; in most records, active means well fitted inhibition curve with a large enough effect; inconclusive means small, poorly fitted or top-dose-only effect; inactive means no such curve, though single readings can be large or run the other way. Positions of bridges follow the written chain, without caps; N, C: chain ends. Non-standard residues stand in square brackets, D forms with d. Residues, ends and D or L forms follow the SMILES beside them. ξ: configuration not given here. *: point of attachment. ξDab(CH2SO3H) = NC(CCNCS(=O)(=O)O)C(=O)O; Octanoyl(6-Me) = CCC(C)CCCCC(=O)*; Dab = NCC[CH](N)C(=O)O

target: Furin (Homo sapiens) (UniProt P09958); assay: Furin counterscreen qHTS for Zika virus inhibitors (AID 1347149); details: furin enzymatic counterscreen, fluorogenic substrate; series mostly up to 114 µM; activity change, negative = inhibition: at the top concentration; further: nearly all actives have a fitted effect of over 70% in size;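 on activity change, negative = inhibition: purified recombinant full-length human furin enzyme at 5 nM; fluorescence gain from furin cutting a BOC-RVRR-AMC peptide substrate over 15 min; top concentration of the series differs between compounds; plate controls were no-inhibitor control for no effect and no-enzyme control for full effect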
Sequence (P09958 whole entry, looked up): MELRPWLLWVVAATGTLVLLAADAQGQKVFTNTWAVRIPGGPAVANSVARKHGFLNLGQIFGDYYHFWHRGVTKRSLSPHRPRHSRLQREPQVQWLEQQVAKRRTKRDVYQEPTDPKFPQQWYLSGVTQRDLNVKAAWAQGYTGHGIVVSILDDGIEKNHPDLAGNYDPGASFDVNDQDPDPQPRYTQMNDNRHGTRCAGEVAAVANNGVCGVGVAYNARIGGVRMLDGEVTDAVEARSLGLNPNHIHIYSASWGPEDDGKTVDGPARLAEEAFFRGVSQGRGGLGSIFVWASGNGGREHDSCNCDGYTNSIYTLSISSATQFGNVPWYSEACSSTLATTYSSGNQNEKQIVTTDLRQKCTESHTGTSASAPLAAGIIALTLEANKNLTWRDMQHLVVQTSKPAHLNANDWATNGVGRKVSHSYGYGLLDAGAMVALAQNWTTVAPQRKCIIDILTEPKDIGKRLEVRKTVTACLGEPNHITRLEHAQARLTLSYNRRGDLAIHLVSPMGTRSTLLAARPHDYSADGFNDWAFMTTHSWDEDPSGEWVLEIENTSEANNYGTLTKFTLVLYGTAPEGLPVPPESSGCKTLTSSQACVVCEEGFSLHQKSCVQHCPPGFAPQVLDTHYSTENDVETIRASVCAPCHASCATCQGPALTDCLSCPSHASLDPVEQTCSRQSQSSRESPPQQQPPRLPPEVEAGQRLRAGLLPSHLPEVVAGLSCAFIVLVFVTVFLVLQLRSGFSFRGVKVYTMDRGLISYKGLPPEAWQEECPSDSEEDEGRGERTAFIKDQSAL
Method in brief: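 Fluorogenic cleavage of BOC-RVRR-AMC (2 microM final, Km ~15 µM) was monitored (ex 340, em 450 nm) at 37C after 15 min RT preincubation of 5 nM furin with compounds in HEPES pH 7.0 buffer with CaCl2 and Triton X-100. Percent inhibition was fitted to a 4-parameter Hill curve.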
Potency means the concentration at half of the fitted maximal effect.

| Structure (SMILES) | activity change, negative = inhibition | Potency |
| --- | --- | --- |
| O=C1C=CC(=O)c2c(O)c(Cl)c(Cl)c(O)c21 | -3.21% | – |
| CCN(CC)c1ccc(/C=N/NC(=O)c2ccc(O)cc2)cc1 | – | 24.1 µM (active) |
| O=C(O)COc1ccc(-c2nccc3c2C(=O)N(Cc2cccc(C(F)(F)F)c2)CC(COc2cccc(F)c2)O3)cc1 (stereo not given) | -11.7% | – |
| O=C(O)COc1ccc(-c2nccc3c2C(=O)N(Cc2cccc(C(F)(F)F)c2)CC(COc2ccc4cnccc4c2)O3)cc1 (stereo not given) | – | 62.2 µM (active) |
| CC[C@@H]1O[C@]2(C=C[C@@H]1C)C[C@H]1C[C@H](CC=C(C)[C@@H](O[C@@H]3C[C@H](OC)[C@H](O[C@@H]4C[C@H](OC)[C@H](O)[C@H](C)O4)[C@H](C)O3)[C@@H](C)C=CC=C3CO[C@@H]4[C@@H](O)C(C)=C[C@@H](C(=O)O1)[C@]34O)O2 | -7.21% [at 36.2 µM] | – |
| COc1ccccc1C(=O)Nc1ccc(C(=O)OCc2cc(=O)n3c4c(sc3n2)CCCC4)cc1 | – | 7.44 µM (active) |
| Cc1cc(S(=O)(=O)Nc2ccc(C(=O)O)cc2)c(C)c(S(=O)(=O)c2ccc(Cl)cc2)c1 | 10.7% | – |
| N#Cc1ccc(OCC2CN(Cc3c[nH]c4ccccc34)C(=O)c3c(ccnc3-c3ccc(OCC(=O)O)cc3)O2)cc1 (stereo not given) | 12.7% | – |
| CCOC(=O)c1ccc(NC(=O)CSc2nc(-c3cccs3)cc(C(F)(F)F)c2C#N)cc1 | 123% | – |
| O=C(O)COc1ccc(-c2nccc3c2C(=O)N(Cc2ccccc2)CC(COc2ccc4cccnc4c2)O3)cc1 (stereo not given) | – | 49.4 µM (active) |
| CCOc1ccc(S(=O)(=O)Nc2cc3c(C(=O)OCc4ccccc4)c(C)oc3c3ccccc23)cc1 | -6.74% | – |
| O=C(COc1ccccc1)Nc1ccc(C(=O)OCc2cc(=O)n3nc(C4CC4)sc3n2)cc1 | 9.26% | – |
| Cc1ccc(OCC(=O)Nc2ccc(C(=O)OCc3cc(=O)n4nc(C5CC5)sc4n3)cc2)cc1 | 3.81% | – |
| CC1OC(OC2C(O)CC(OC3C(O)CC(OC4CCC5(C)C(CCC6C5CC(O)C5(C)C(C7=CC(=O)OC7)CCC65O)C4)OC3C)OC2C)CC(O)C1O (stereo not given) | 0.479% | – |
| CCCCOc1ccc(C2C(=O)N(C3CCCCC3)CC(=O)N2C2CCCCC2)cc1 (stereo not given) | -0.12% [at 57.5 µM] | – |
| Clc1nc2n[nH]nc2nc1Cl | – | 39.8 µM (active) |
| CCCCc1nn2c(=O)cc(COC(=O)c3ccc(NC(=O)CCc4ccccc4)cc3)nc2s1 | -7.39% | – |
| O=c1oc2ccc3ccccc3c2cc1-c1nnc(Nc2cc(C(F)(F)F)ccc2Cl)s1 | 9.29% | – |

| Structure (SMILES) | activity change, negative = inhibition | Potency |
| --- | --- | --- |
| Cc1cccc(OCC(=O)Nc2ccc(C(=O)OCc3cc(=O)n4nc(C5CC5)sc4n3)cc2)c1 | 10.2% | – |
| CCOC(=O)c1ccc(NC(=O)CSc2nc(-c3ccc(OC)cc3)cc(C(F)(F)F)c2C#N)cc1 | 901% | – |
| CCC(C)CCCCC(=O)NC(CCNCS(=O)(=O)O)C(=O)NC(C(=O)NC(CCNCS(=O)(=O)O)C(=O)NC1CCNC(=O)C(C(C)O)NC(=O)C(CCNCS(=O)(=O)O)NC(=O)C(CCNCS(=O)(=O)O)NC(=O)C(CC(C)C)NC(=O)C(CC(C)C)NC(=O)C(CCNCS(=O)(=O)O)NC1=O)C(C)O (stereo not given) ({Octanoyl(6-Me)}-[ξDab(CH2SO3H)]T[ξDab(CH2SO3H)][Dab][ξDab(CH2SO3H)]LL[ξDab(CH2SO3H)][ξDab(CH2SO3H)]T; lactam 4-C; configuration not given here) | -1.18% | – |
| COc1cccc(C(=O)Nc2ccc(C(=O)OCc3cc(=O)n4nc(C5CC5)sc4n3)cc2)c1 | – | 41.8 µM (active) |
| CC(C)CN1CC(COc2ccc3ccccc3c2)Oc2ccnc(-c3ccc(OCC(=O)O)cc3)c2C1=O (stereo not given) | -5.99% | – |
| Cc1ccc(-c2nnc(Nc3ccc(O)cc3)c3ccccc23)cc1S(=O)(=O)NC(C)(C)CO | 2.03% | – |
| CC[C@@H](C(=O)[C@H](C)[C@@H](O)[C@H](C)CCc1ccc(C)c(O)c1C(=O)O)C1O[C@@](CC)(C2CC[C@](O)(CC)[C@H](C)O2)C[C@@H]1C (stereo not given in full) | -1.83% [at 57.5 µM] | – |
| O=S(=O)(Nc1ccc(O)c(Sc2nc3ccccc3s2)c1)c1cc(Cl)ccc1Cl | -0.0226% | – |
| O=C(COc1ccccc1C(=O)OCC(=O)Nc1cccc2ccccc12)Nc1ccc(Br)cc1 | -0.179% | – |
| CC(Oc1ccccc1)C(=O)Nc1ccc(C(=O)OCc2cc(=O)n3nc(C4CC4)sc3n2)cc1 (stereo not given) | -42.5% | – |
| Cc1ccc(-c2nnc(Nc3ccccc3)c3ccccc23)cc1S(=O)(=O)NCc1nc2ccccc2[nH]1 | – | 41.8 µM (active) |
| O=C(OCc1cc(=O)n2nc(C3CC3)sc2n1)c1cccc(NC(=O)c2ccccc2Cl)c1 | -9.76% | – |
| Clc1ccc(-c2nn3c(COc4cccc(OCc5nnc6sc(-c7ccc(Cl)cc7)nn56)c4)nnc3s2)cc1 | -23.5% | – |
| Cc1nn2c(=O)cc(COC(=O)c3ccc(NC(=O)c4ccc(C(C)(C)C)cc4)cc3)nc2s1 | – | 52.7 µM (active) |
| Cc1cccc(C(=O)Nc2ccc(C(=O)OCc3cc(=O)n4c5c(sc4n3)CCCC5)cc2)c1 | – | 46.9 µM (active) |
| CCOC(=O)c1ccc(NC(=O)CSc2nc(-c3ccc(F)cc3)cc(C(F)(F)F)c2C#N)cc1 | 39.5% | – |
| COc1ccc(NS(=O)(=O)c2ccc(NS(=O)(=O)c3ccc4c(c3)OCCO4)cc2)cc1 | 3.1% | – |
